Inconclusive results are not listed. The source made the active and inactive calls. The call rests on the fitted dose curve; in most records, active means well fitted inhibition curve with a large enough effect; inconclusive means small, poorly fitted or top-dose-only effect; inactive means flat fitted curve, though single readings scatter.
Columns and labels:
Experiment in all cases: qHTS profiling for inhibitors of Plasmodium falciparum proliferation (AID 504749); further: nearly all actives have a fitted effect of over 60% in size
Details in all cases: P. falciparum in erythrocytes, SYBR Green DNA, 72 h; series mostly up to 28.7 µM
CP262 = tested on: CP262
How it was run: (§1)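 Fluorescence of SYBR Green-bound parasite DNA, read at 485/535 nm, served as the growth measure. Infected erythrocytes were cultured with compound 72 h; artemisinin (0.29 uM) and DMSO wells defined the normalization range.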

CP265 = tested on: CP265
How it was run: as §1

CP266 = tested on: CP266
How it was run: as §1

CP268 = tested on: CP268
How it was run: as §1

CP269 = tested on: CP269
How it was run: as §1

CP286 = tested on: CP286
How it was run: as §1

CP291 = tested on: CP291
How it was run: as §1

CP297 = tested on: CP297
How it was run: as §1

CP305 = tested on: CP305
How it was run: as §1

CP315 = tested on: CP315
How it was run: as §1

CP325 = tested on: CP325
How it was run: as §1

CP329 = tested on: CP329
How it was run: as §1

CP335 = tested on: CP335
How it was run: as §1

DFO2036 = tested on: DFO2036
How it was run: as §1

DIV14 = tested on: DIV14
How it was run: as §1

DIV17 = tested on: DIV17
How it was run: as §1

DIV30 = tested on: DIV30
How it was run: as §1

Dd2 = tested on: Dd2
How it was run: as §1

ECU = tested on: ECU
How it was run: as §1

FAB9 = tested on: FAB9
How it was run: as §1

GB4 = tested on: GB4
How it was run: as §1

HB3 = tested on: HB3
How it was run: as §1

ICS = tested on: ICS
How it was run: as §1

JCK = tested on: JCK
How it was run: as §1

N140 = tested on: N140
How it was run: as §1

P93_24 = tested on: P93_24
How it was run: as §1

P94_40 = tested on: P94_40
How it was run: as §1

PAD = tested on: PAD
How it was run: as §1

PC15 = tested on: PC15
How it was run: as §1

PC26 = tested on: PC26
How it was run: as §1

PC49 = tested on: PC49
How it was run: as §1

SC27B = tested on: SC27B
How it was run: as §1

TAB109 = tested on: TAB109
How it was run: as §1

TAB113 = tested on: TAB113
How it was run: as §1

TAB165 = tested on: TAB165
How it was run: as §1

Measured: Potency

CN1[C@@H]2CC(OC(=O)[C@@H](CO)c3ccccc3)C[C@@H]1[C@H]1O[C@H]12 (stereo not given in full)
inactive: CP262 | CP265 | CP266 | CP268 | CP269 | CP286 | CP291 | CP297 | CP305 | CP315 | CP325 | CP329 | CP335 | DFO2036 | DIV14 | DIV17 | DIV30 | Dd2 | ECU | FAB9 | GB4 | HB3 | ICS | JCK | N140 | P93_24 | P94_40 | PAD | PC15 | PC26 | PC49 | SC27B | TAB109 | TAB113 | TAB165
